Laboratory results from PubChem BioAssay.
The source made the active and inactive calls. Unless noted, the rule behind the calls is not given here.

Columns and labels:
[1] = tested on: XIP peptide (Xip251-270) binding; assay: small-molecule binders of XIP peptide, primary screen, biochemical, small-molecule microarray, fluorescence 635/667 nm, 0.1 µg/mL protein (AID 1182); conditions: fluorescent protein binding, 635 nm, higher = more signal, called active from +8 up or from −8 down
XIP peptide (Xip251-270) = assay: small-molecule binders of XIP peptide, primary screen, biochemical, small-molecule microarray, fluorescence 635/667 nm, 0.5 µg/mL protein (AID 1183); conditions: small-molecule microarray binding, fluorescence 635 nm; higher = more signal
[2] = Plasmodium falciparum growth inhibition, primary screen, strain 3D7, DAPI fluorescence, 100 nL (AID 1184);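 note: parasites grown inside human red blood cells in medium with human serum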; conditions: P. falciparum 3D7 growth, 3 d, higher = more signal
[3] = molecular target: Homeobox protein Hox-A13 (Mus musculus) (UniProt Q62424); assay: inhibitors of HoxA13-DNA binding, primary screen, biochemical, fluorescence polarization, labeled oligonucleotide (AID 1185); conditions: 15 min, higher = more signal, called active from +8 up or from −8 down
[4] = inhibitors of hydroxyurea-induced Chk1 phosphorylation, primary screen, imaging, HeLa, phospho-Chk1 antibody, percent positive cells (AID 1186); conditions: hydroxyurea-induced phospho-Chk1 immunofluorescence imaging, higher = more signal
[5] = inhibitors of hydroxyurea-induced Chk1 phosphorylation, primary screen, imaging, HeLa, phospho-Chk1 nuclear intensity (AID 1187); conditions: hydroxyurea-induced phospho-Chk1 immunofluorescence imaging, higher = more signal

Sequence of Homeobox protein Hox-A13 (Mus musculus) (Q62424 whole entry, looked up): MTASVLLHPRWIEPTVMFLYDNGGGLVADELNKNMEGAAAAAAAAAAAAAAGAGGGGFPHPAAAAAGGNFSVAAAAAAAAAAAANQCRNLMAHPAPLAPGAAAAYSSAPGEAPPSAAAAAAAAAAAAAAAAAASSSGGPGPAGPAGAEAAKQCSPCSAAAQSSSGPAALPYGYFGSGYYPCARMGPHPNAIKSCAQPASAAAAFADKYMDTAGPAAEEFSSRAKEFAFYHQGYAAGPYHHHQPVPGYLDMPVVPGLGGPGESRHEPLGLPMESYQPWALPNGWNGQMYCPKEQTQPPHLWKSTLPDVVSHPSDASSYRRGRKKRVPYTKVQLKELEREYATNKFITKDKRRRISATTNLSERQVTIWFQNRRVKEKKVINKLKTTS

Structure (SMILES) | composite z-score [1] | composite z-score (XIP peptide (Xip251-270)) | z-score [2] | z-score [3] | z-score [4] | z-score [5]
COCCOC(=O)N1C(=O)[C@@]2(c3ccccc31)[C@H](c1ccc(OCCO)cc1)N1[C@H](c3ccccc3)[C@H](c3ccccc3)OC(=O)[C@H]1[C@@H]2C(=O)NC[C@H](O)c1ccccc1 | 0.103 (inactive) | 0.808 | -1.64 | -4.23 (inactive) | 0.228 (inactive) | 0.726 (inactive)
C=C[C@@H](O)[C@H]1CC(c2ccccc2)=NO1 | 0.465 (inactive) | -0.299 | 0.99 | -0.345 (inactive) | -0.386 (inactive) | -0.573 (inactive)
COc1ccc(CCNC(=O)[C@@H]2c3ccccc3C(=O)N(Cc3ccccc3C(F)(F)F)[C@H]2c2ccc(CO)cc2)cc1 | -0.251 (inactive) | 0.766 | -0.756 | -3.85 (inactive) | 0.239 (inactive) | 0.61 (inactive)
C[C@]12C(=O)N(CCCO)[C@@H]3C(=O)N(c4ccc(Cl)cc4)CC=CC31O[C@@H]1/C=C\CCCOC(=O)C12 (stereo partly drawn) | -0.232 (inactive) | -0.271 | 0.571 | -6.08 (inactive) | -0.647 (inactive) | -0.0294 (inactive)
COC(=O)[C@@]1(Cc2ccc(OC)cc2)[C@H]2c3cc(C(=O)N4CCCC4)n(Cc4ccc(C)o4)c3C[C@H]2CN1C(=O)c1ccccc1 | 0.0373 (inactive) | 0.283 | -1.77 | -5.91 (inactive) | -0.683 (inactive) | -1.38 (inactive)
NC(=O)NCC#Cc1ccc2c(c1)[C@]1(C(=O)N2)[C@H](c2ccc(O)cc2)N2[C@H](c3ccccc3)[C@H](c3ccccc3)OC(=O)[C@H]2[C@@H]1C(=O)NC[C@H](O)c1ccccc1 | -0.0884 (inactive) | -0.294 | -0.547 | -0.93 (inactive) | -0.186 (inactive) | -0.151 (inactive)
COc1ccc([Si](C)(C)[C@@H]2[C@@H](CCO)O[C@]3(C(=O)N(Cc4ccc(N5C(=O)c6ccccc6Oc6ccccc65)cc4)c4ccccc43)[C@H]2C)cc1 | 0.89 (inactive) | 0.294 | -2.77 | -1.06 (inactive) | -0.42 (inactive) | -0.394 (inactive)
CCCN1C(=O)[C@@H]2Cc3c([nH]c4ccccc34)[C@@H](c3cccc(O)c3)N2C1=O | -0.227 (inactive) | 0.181 | 1.39 | -0.802 (inactive) | -0.0463 (inactive) | -0.202 (inactive)
[N-]=[N+]=Nc1ccccc1C[C@]1(C(=O)NCCN2CCOCC2)N=C(c2ccc(OCCCO)cc2)O[C@H]1c1ccccc1N=[N+]=[N-] | 1.24 (inactive) | 0.682 | -2.21 | -3.22 (inactive) | -1.3 (inactive) | -2.17 (inactive)
C=CC[C@]1(C(=O)N(C)C)N=C(c2ccc(OCCCO)cc2)O[C@H]1c1ccccc1 | 0.39 (inactive) | 0.643 | -2.08 | -4.25 (inactive) | -0.271 (inactive) | 0.109 (inactive)
CC1CC/C=C\[C@H]2OC34C=CCN(Cc5ccccc5)C(=O)[C@H]3N(CCO)C(=O)[C@@H]4C2C(=O)O1 (stereo partly drawn) | 0.449 (inactive) | 0.108 | -1.56 | -4.51 (inactive) | -0.455 (inactive) | -0.466 (inactive)
O=C1C[C@@](C(=O)O)(c2ccc([N+](=O)[O-])cc2)[C@@H](c2ccc(CO)cc2)N1CC12CC3CC(CC(C3)C1)C2 | 0.312 (inactive) | 0.748 | -0.626 | -3.96 (inactive) | -0.226 (inactive) | -0.715 (inactive)
COc1ccc([Si](C)(C)[C@H]2[C@H](CCO)O[C@@]3(C(=O)N(Cc4cccc(N5CCOC5=O)c4)c4ccccc43)[C@@H]2C)cc1 | 0.154 (inactive) | 0.687 | -2.79 | -4.21 (inactive) | -1.12 (inactive) | -0.5 (inactive)
